# Records with an inconclusive call do not appear. Where a call stands in place of a potency, no number is given. Active and inactive are the calls of the source. Unless noted, calls come from the whole dose curve; as a rule, active = well fitted curve in the direction sought with a large enough effect in the repeat runs; inconclusive = weak or mixed curves; inactive = no such curve, though single readings can be large; an effect the other way counts as inactive or inconclusive.
# Assays:
# [1] = qHTS assay to identify small molecule antagonists of the estrogen related receptor (ERR) signaling pathway (AID 1224819; note: nearly all actives have a fitted effect of over 50% in size; note: potency is the fitted concentration of half-maximal effect)
# Procedure, shortened: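 Luminescence readout (One-Glo, 30 min, RT) of ERR cell line after 18 h compound exposure at 37 C; cells seeded 2,000/well, pre-incubated 6 h, compounds pinned from DMSO stocks.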
# [2] = qHTS assay to identify small molecule agonists of the estrogen related receptor (ERR) signaling pathway (AID 1224820)
# Procedure, shortened: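 Luminescence readout (One-Glo, 30 min RT) from NTP-supplied ERR cell line exposed to compounds for 18 h at 37 C. Cells seeded 2,000 per well and pre-incubated 6 h before pin-tool compound transfer.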
# [3] = qHTS assay to identify small molecule agonists of the estrogen related receptor signaling pathway with the pleiotropic PPARgamma coactivator (PGC) (AID 1224823)
# Procedure, shortened: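 Luminescence readout (One-Glo, 30 min RT) from PGC/ERR cell line treated 18 h at 37 C with pin-tool-delivered DMSO compound solutions; cells plated 6 h before dosing. Quantitative HTS format.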
# [4] = system: estrogen-related receptor alpha (ERRalpha) with PGC-1alpha coactivator, human; experiment: qHTS assay to identify small molecule antagonists of the estrogen related receptor signaling pathway with the pleiotropic PPARgamma coactivator (PGC) (AID 1224821; calls by dose curve;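 note: series mostly up to about 46 µM; lower luminescence signal means antagonism of PGC/ERR signalling; nearly all actives have a fitted effect of over 50% in size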)
# Procedure, shortened: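 PGC/ERR reporter cells; 6 h pre-incubation 37 C/5% CO2; pin-tool compound in DMSO, 18 h 37 C; One-Glo added, 30 min RT; luminescence read. qHTS antagonist mode.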
# [5] = qHTS assay to identify small molecule antagonists of the estrogen related receptor signaling pathway with the pleiotropic PPARgamma coactivator (PGC) cell viability counter screen (AID 1224822; note: potency is the fitted concentration of half-maximal effect)
# Procedure, shortened: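 Fluorescence read-out of CellTiter-Fluor after 30 min at 37 C; PGC/ERR cells, 2,000 per well, had been exposed to DMSO-dissolved compounds for 17.5 h following a 6 h pre-incubation.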
# [6] = molecular target: Luciferin 4-monooxygenase (Photinus pyralis) (UniProt P08659); experiment: qHTS assay to identify small molecule inhibitors of firefly luciferase (AID 1224835); note: potency is the fitted concentration of half-maximal effect; nearly all actives have a fitted effect of over 25% in size
# Chain of Luciferin 4-monooxygenase (Photinus pyralis) (P08659 whole entry, looked up): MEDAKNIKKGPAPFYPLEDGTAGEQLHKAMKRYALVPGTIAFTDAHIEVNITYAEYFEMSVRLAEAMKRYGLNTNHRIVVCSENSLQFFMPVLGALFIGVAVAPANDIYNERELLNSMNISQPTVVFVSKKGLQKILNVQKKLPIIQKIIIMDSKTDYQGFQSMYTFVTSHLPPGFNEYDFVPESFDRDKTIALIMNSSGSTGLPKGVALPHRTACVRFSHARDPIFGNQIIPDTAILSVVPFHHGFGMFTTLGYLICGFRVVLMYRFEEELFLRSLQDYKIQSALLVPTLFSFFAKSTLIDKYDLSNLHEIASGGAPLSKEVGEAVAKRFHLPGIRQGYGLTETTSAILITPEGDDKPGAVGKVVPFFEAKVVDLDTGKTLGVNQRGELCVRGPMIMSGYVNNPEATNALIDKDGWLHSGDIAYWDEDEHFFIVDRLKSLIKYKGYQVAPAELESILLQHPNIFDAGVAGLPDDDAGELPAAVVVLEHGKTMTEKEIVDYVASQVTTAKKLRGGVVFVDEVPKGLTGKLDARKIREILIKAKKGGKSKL
# Procedure, shortened: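 Inhibition of purified Photinus luciferase is measured by luminescence. Substrate levels (D-luciferin, ATP) sit at their KM values. Each compound is tested in a concentration series.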
# [7] = qHTS assay to identify small molecule agonists of the constitutive androstane receptor (CAR) signaling pathway - cell viability counter screen (AID 1224836); note: series mostly up to about 92 µM; nearly all actives have a fitted effect of over 45% in size
# Procedure, shortened: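 Using CellTiter-Fluor, viability of HepG2 cells harbouring hCAR and CYP2B6-2.2kb was measured following 23 h incubation with a 15-concentration compound series plus PK11195 (0.75 uM final).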
# [8] = qHTS assay to identify small molecule antagonists of the constitutive androstane receptor (CAR) signaling pathway - cell viability counter screen (AID 1224837); note: series mostly up to about 92 µM; nearly all actives have a fitted effect of over 45% in size
# Procedure, shortened: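 Read-out: CellTiter-Fluor fluorescence after 23 hr at 37 C/5% CO2. Cells: HepG2 double-stable for hCAR and CYP2B6-2.2kb. Compounds tested at 15 concentrations in the presence of CITCO, final concentration 50 nM.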
# [9] = molecular target: Nuclear receptor subfamily 1 group I member 3 (Homo sapiens) (UniProt Q14994); experiment: qHTS assay to identify small molecule antagonists of the constitutive androstane receptor (CAR) signaling pathway (AID 1224838);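 note: HepG2 cells stably expressing hCAR with CYP2B6 luciferase reporter stimulated by CITCO; nearly all actives have a fitted effect of over 40% in size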
# Chain of Nuclear receptor subfamily 1 group I member 3 (Homo sapiens) (Q14994 whole entry, looked up): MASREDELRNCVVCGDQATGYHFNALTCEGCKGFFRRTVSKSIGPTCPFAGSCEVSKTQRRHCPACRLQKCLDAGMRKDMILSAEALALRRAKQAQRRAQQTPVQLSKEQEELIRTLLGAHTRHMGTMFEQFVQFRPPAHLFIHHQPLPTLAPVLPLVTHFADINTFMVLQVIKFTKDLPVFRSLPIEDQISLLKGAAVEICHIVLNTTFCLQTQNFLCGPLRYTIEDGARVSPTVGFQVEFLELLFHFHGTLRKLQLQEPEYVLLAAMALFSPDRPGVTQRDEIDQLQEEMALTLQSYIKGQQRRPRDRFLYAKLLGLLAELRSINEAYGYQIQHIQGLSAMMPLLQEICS
# Procedure, shortened: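 Read-out: ONE-Glo luciferase luminescence after 30 min at room temperature. HepG2-CYP2B6-hCAR double-stable cells, compounds in 15-point titration plus 50 nM CITCO final, 24 h at 37 C/5% CO2.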
# [10] = molecular target: Nuclear receptor subfamily 1 group I member 3 (Homo sapiens) (UniProt Q14994); experiment: qHTS assay to identify small molecule agonists of the constitutive androstane receptor (CAR) signaling pathway (AID 1224839); note: nearly all actives have a fitted effect of over 15% in size; note: potency is the fitted concentration of half-maximal effect;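 for activation: HepG2 cells stably carrying human CAR and a CYP2B6 luciferase reporter; series mostly up to about 92 µM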
# Procedure, shortened: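 Double-stable HepG2 cells (hCAR, CYP2B6-2.2kb) seeded 4 h before compound addition. Exposure 24 h with 0.75 uM PK11195 final. Luciferase detected by ONE-Glo.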
# [11] = qHTS assay to identify small molecule antagonists of the estrogen related receptor signaling pathway with the pleiotropic PPARgamma coactivator (PGC) from Tox21 10K library (AID 1224841; call rule not given here; note: actives are mostly falling curves and most rising ones were filed inactive; nearly all actives have a fitted effect of over 50% in size; note: potency is the fitted concentration of half-maximal effect)
# Procedure, shortened: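 Luminescence read-out (One-Glo luciferase reagent, 30 min at room temperature) from PGC/ERR cells exposed to DMSO-dissolved test compounds for 18 h at 37 C; cells, 2,000 per well, had been preincubated 6 h before compound transfer.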
# [12] = qHTS assay to identify small molecule agonists of the estrogen related receptor signaling pathway with the pleiotropic PPARgamma coactivator (PGC) from Tox21 10K library (AID 1224842); note: potency is the fitted concentration of half-maximal effect; nearly all actives have a fitted effect of over 15% in size
# Procedure, shortened: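 Luminescence from One-Glo (30 min, room temperature) measured after PGC/ERR cells had 18 h at 37 C with pinned compound (23 nL in DMSO). Cells had been seeded at 2,000 per well and pre-incubated 6 h.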
# [13] = molecular target: Thyrotropin receptor (Homo sapiens) (UniProt P16473); experiment: qHTS assay to identify small molecule agonists of the thyroid stimulating hormone receptor (TSHR) signaling pathway (AID 1224843; calls by dose curve; note: nearly all actives have a fitted effect of over 45% in size)
# Chain of Thyrotropin receptor (Homo sapiens) (P16473 whole entry, looked up): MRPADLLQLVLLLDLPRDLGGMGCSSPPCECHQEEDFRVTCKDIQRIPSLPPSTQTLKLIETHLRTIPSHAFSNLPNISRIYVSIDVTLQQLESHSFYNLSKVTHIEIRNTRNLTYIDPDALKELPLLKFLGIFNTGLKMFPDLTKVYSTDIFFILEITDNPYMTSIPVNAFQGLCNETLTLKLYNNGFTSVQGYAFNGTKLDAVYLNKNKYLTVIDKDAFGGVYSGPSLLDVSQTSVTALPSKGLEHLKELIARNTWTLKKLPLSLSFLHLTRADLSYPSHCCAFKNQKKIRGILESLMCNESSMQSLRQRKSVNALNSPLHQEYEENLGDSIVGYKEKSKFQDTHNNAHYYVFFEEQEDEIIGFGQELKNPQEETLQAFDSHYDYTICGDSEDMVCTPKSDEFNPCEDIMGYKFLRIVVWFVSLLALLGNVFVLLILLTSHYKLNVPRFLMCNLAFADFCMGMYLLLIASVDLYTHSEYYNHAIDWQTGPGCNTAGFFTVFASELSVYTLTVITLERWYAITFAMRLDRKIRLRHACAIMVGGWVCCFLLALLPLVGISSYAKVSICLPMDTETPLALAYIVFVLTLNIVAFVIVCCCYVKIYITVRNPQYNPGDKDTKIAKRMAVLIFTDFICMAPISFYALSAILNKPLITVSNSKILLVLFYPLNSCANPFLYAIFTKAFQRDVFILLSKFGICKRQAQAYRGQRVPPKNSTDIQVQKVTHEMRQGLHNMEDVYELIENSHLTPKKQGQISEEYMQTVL
# Procedure, shortened: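 A cell-based cAMP HTRF format was run in TSHR-transfected HEK293 cells, 800 per well. Treatment: 30 min, room temperature. Detection: 1 h with labelled cAMP and anti-cAMP cryptate. Concentration-response over 15 points, three replicates.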
# [14] = qHTS assay to identify small molecule agonists of the hypoxia (HIF-1) signaling pathway - cell viability counter screen (AID 1224844; calls by dose curve; note: nearly all actives have a fitted effect of over 50% in size)
# Procedure, shortened: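 CellTiter-Glo luminescence read-out, 30 min RT, taken in the same wells as the beta-lactamase HRE reporter assay; HRE-bla ME-180 cells, 0.5% dialyzed FBS, 17 hr compound treatment at 37C, 5% CO2.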
# [15] = qHTS assay to identify small molecule agonists of H2AX (AID 1224845; active = well fitted activation curve with a large enough effect in the signal ratio in the repeat runs, not every such curve was filed as active; the % refers to the signal ratio)
# Procedure, shortened: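 Phospho-H2AX Ser139 measured by HTRF (ex 320 nm; em 665 and 620 nm) after 24 hr antibody incubation. Compounds, 15 concentrations, 0.76% DMSO, were applied to CHO-K1 cells for 3hr at 37C before lysis.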
# [16] = qHTS assay to identify small molecule agonists of H2AX - cell viability counter screen (AID 1224847; calls by dose curve; note: top concentration of the series differs between compounds; nearly all actives have a fitted effect of over 30% in size)
# Procedure, shortened: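 Quantitative HTS viability measurement: CHO-K1 wild-type cells in serum (10% FBS) medium, short 3 hr drug exposure at 37C with 0.76% DMSO, CellTiter-Glo luminescent detection.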
# [17] = qHTS assay to identify small molecule antagonists of the estrogen related receptor (ERR) signaling pathway from Tox21 library (AID 1224848); note: nearly all actives have a fitted effect of over 50% in size
# Procedure, shortened: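 ERR cell line, 2,000 cells/well. 6 h settle, then compound (DMSO) added; 18 h at 37 C; ONE-Glo luminescence after 30 min RT.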
# [18] = qHTS assay to identify small molecule antagonists of the estrogen related receptor (ERR) signaling pathway from Tox21 library - cell viability counter screen (AID 1224834); note: potency is the fitted concentration of half-maximal effect; nearly all actives have a fitted effect of over 30% in size
# Procedure, shortened: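 Multiplexed viability counter screen in ERR cells: 17.5 h compound exposure at 37 C, CellTiter-Fluor added, 30 min at 37 C/5% CO2, fluorescence read.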
# [19] = qHTS assay to identify small molecule agonists of the hypoxia (HIF-1) signaling pathway (AID 1224846; active = well fitted activation curve with a large enough effect in the signal ratio in the repeat runs, not every such curve was filed as active; the % refers to the signal ratio)
# Procedure, shortened: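 Beta-lactamase FRET read-out (CCF4-AM substrate) from ME-180 cells carrying an HRE-driven bla reporter, after 17 hrs compound exposure at 37C/5% CO2. Cells were seeded at 2,000 per well in 0.5% dialyzed FBS medium and preincubated 5 hrs.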
smiles,measurement,setting,value
CCN(c1nc(N)c(C(=O)N=C(N)N)nc1Cl)C(C)C,Potency,[1],9.81 µM (active)
same,Potency,[2],inactive
same,Potency,[3],inactive
CC(C)(C)c1ccc(S(=O)(=O)/C=C/C#N)cc1,Potency,[1],inactive
same,Potency,[2],inactive
same,Potency,[3],inactive
COc1cc(N)c(Cl)cc1C(=O)OCCN1CCCCC1,Potency,[1],inactive
same,Potency,[4],inactive
same,Potency,[5],inactive
same,Potency,[3],inactive
CC1CN(S(=O)(=O)c2cccc3cnccc23)CCN1 (stereo not given),Potency,[1],inactive
same,Potency,[2],inactive
same,Potency,[5],inactive
same,Potency,[3],inactive
CCCCOC(=O)NS(=O)(=O)c1sc(CC(C)C)cc1-c1ccc(Cn2c(CC)nc3c(C)cc(C)nc32)cc1,Potency,[1],11.9 µM (active)
same,Potency,[2],inactive
same,Potency,[3],inactive
Cc1ccc(S(=O)(=O)N[C@@H](Cc2ccccc2)C(=O)CCl)cc1,Potency,[1],inactive
same,Potency,[2],inactive
same,Potency,[5],26.6 µM (active)
same,Potency,[3],inactive
CC(C)COC(=O)OCN1C(=O)CN(CCN2CC(=O)N(COC(=O)OCC(C)C)C(=O)C2)CC1=O,Potency,[1],inactive
same,Potency,[5],inactive
same,Potency,[3],inactive
CC(=O)NNC(=O)N1Cc2ccccc2Oc2ccc(Cl)cc21,Potency,[1],inactive
same,Potency,[4],inactive
same,Potency,[5],inactive
same,Potency,[3],inactive
NC(=O)c1ccc2[nH]ccc2c1,Potency,[1],inactive
same,Potency,[4],inactive
same,Potency,[5],inactive
same,Potency,[3],inactive
Cc1nc(N=Nc2cc(S(=O)(=O)O)c3cc([N+](=O)[O-])cc(S(=O)(=O)O)c3c2)c(COP(=O)(O)O)c(C=O)c1O,Potency,[1],inactive
same,Potency,[4],inactive
same,Potency,[3],inactive
NCC(O)C1CCCCCCC1 (stereo not given),Potency,[1],inactive
same,Potency,[4],inactive
same,Potency,[5],inactive
same,Potency,[3],inactive
CCCCCC(O)CCCC(=O)O (stereo not given),Potency,[1],inactive
same,Potency,[4],inactive
same,Potency,[5],inactive
same,Potency,[3],inactive
N=C(N)SCCc1cnc[nH]1,Potency,[1],inactive
same,Potency,[4],inactive
same,Potency,[5],inactive
same,Potency,[3],inactive
Cc1cccc(C)c1OCC(N)C(C)C (stereo not given),Potency,[1],inactive
same,Potency,[4],inactive
same,Potency,[5],inactive
same,Potency,[3],inactive
C[C@](Cc1ccc(O)c(O)c1)(NN)C(=O)O,Potency,[1],inactive
same,Potency,[4],inactive
same,Potency,[5],inactive
same,Potency,[3],inactive
NCCNS(=O)(=O)c1cccc2c(Cl)cccc12,Potency,[1],inactive
same,Potency,[4],inactive
same,Potency,[5],inactive
same,Potency,[3],inactive
COc1cc(OC)cc(-c2cc3cnc(N)nc3nc2NC(=O)NC(C)(C)C)c1,Potency,[1],20.3 µM (active)
same,Potency,[5],inactive
same,Potency,[3],inactive
NC1(C(=O)O)CC1,Potency,[1],inactive
same,Potency,[4],inactive
same,Potency,[5],inactive
same,Potency,[3],inactive
N[C@H](CCCP(=O)(O)O)C(=O)O,Potency,[1],inactive
same,Potency,[4],inactive
same,Potency,[5],inactive
same,Potency,[3],inactive
COc1ccc(Br)cc1S(=O)(=O)NC(=O)/C=C/c1ccccc1Cc1ccc2ccccc2c1,Potency,[1],inactive
same,Potency,[4],inactive
same,Potency,[5],inactive
same,Potency,[3],inactive
CCCn1c(=O)c2[nH]c(C3CCCC3)nc2n(CCC)c1=O,Potency,[1],inactive
same,Potency,[4],inactive
same,Potency,[5],inactive
same,Potency,[3],inactive
N[C@H]1CONC1=O,Potency,[1],inactive
same,Potency,[4],inactive
same,Potency,[5],inactive
same,Potency,[3],inactive
CC(=O)O[C@H]1Cc2ccccc2N(C(N)=O)c2ccccc21,Potency,[1],inactive
same,Potency,[4],inactive
same,Potency,[5],inactive
same,Potency,[3],inactive
CCCOC(=O)c1ccc(O)cc1,Potency,[1],inactive
same,Potency,[4],inactive
same,Potency,[5],inactive
same,Potency,[3],inactive
same,Potency,[6],89.4 µM (active)
same,Potency,[7],inactive
same,Potency,[8],inactive
same,Potency,[9],inactive
same,Potency,[10],54.5 µM (active)
same,Potency,[11],inactive
same,Potency,[12],10.9 µM (active)
same,Potency,[13],inactive
same,Potency,[14],inactive
same,Potency,[15],inactive
same,Potency,[16],inactive
same,Potency,[17],inactive
CCCC(=O)c1cc(O)c(O)cc1O,Potency,[1],inactive
same,Potency,[4],inactive
same,Potency,[3],inactive
same,Potency,[18],43.3 µM (active)
same,Potency,[6],31.7 µM (active)
same,Potency,[10],inactive
same,Potency,[11],61.1 µM (active)
same,Potency,[19],inactive

# Reference: PubChem BioAssay (Tox21)
